Giardia kill: Small Molecules that selectively kill Giardia lamblia: qHTS; Giardia lamblia trophozoite viability; activity change, % at 7.66 µM, hits read low; 340,000 compounds, 0.15% hits; AID 540267, 2011; in the data active means activity change below about -80%; inconclusive means between about -30% and that limit;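 further: parasites exposed to compound for two days anaerobically before the ATP read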
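Media and compound were dispensed first, then trophozoites at 100 cells/well; plates sat 48 hrs at 37 deg C without oxygen before ATP luminescence reagent was added and read after 15-30 min at room temperature.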
RORgamma inh: qHTS for inhibitors of ROR gamma transcriptional activity | Potency, µM (titrated, usually from 53.6 µM), most hits filed as inhibitors | Drosophila S2 Gal4-RORgamma UAS-luciferase reporter, 20 h | 310,000 compounds, 5.4% hits; further: nearly all actives have a fitted effect of over 60% in size
Target sequence (P51450 whole entry, looked up, the tested form may be a part): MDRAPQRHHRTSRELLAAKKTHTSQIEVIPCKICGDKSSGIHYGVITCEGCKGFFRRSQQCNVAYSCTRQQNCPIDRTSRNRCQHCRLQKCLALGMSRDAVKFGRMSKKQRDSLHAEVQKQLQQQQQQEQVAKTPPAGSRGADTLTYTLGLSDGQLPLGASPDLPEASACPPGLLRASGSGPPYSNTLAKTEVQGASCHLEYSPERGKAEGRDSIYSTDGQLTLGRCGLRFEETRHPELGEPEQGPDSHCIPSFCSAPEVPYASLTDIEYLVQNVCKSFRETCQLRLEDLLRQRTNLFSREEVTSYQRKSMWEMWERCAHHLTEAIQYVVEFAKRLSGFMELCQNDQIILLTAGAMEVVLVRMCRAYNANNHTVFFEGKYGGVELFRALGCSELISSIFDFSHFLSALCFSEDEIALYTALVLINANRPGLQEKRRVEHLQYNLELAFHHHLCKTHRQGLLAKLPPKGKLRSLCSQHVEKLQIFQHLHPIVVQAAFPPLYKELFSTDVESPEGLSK
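A Gal4/UAS one-hybrid system in insect cells: metallothionein-promoter Gal4–ROR gamma fusion plus Photinus luciferase reporter. Copper sulfate 700 uM final, 20 hr ambient incubation, luminescent detection after 10 min with reagent.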
p53 reactivator: qHTS assay for re-activators of p53 using a Luc reporter. Potency, µM (series often up to 92.2 µM), hits mostly activators. H1299 p53-A138V BP100-luciferase reporter, luminescence, 24 h. 320,000 compounds, 0.063% hits; further: nearly all actives have a fitted effect of over 45% in size
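p53-null H1299 cells stably carrying temperature-sensitive p53-A138V and a BP100-luciferase reporter were pinned with compounds (4-point, 1:5 series) and held 24 hrs at 37 deg C. Luminescence was read 10 min after detection reagent.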
BRCA1 expr up: qHTS Assay to Identify Small Molecule Activators of BRCA1 Expression | MCF7-BRCA1-FFLuc reporter, luminescence, 48 h; response scale: scaled: vehicle 0%, 10 µM genistein 100% | Potency, µM (top dose mostly 46.1 µM), hits mostly activators | 380,000 compounds, 1.1% hits | AID 624202, 2012; further: nearly all actives have a fitted effect of over 80% in size
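Luminescence from a BRCA1-driven firefly luciferase in MCF7 cells was the read-out, taken 15 min after substrate addition following 48 h compound exposure at 37 °C. Data were normalized to a 10 microM genistein control and DMSO vehicle.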
Gal4-VP16 FLuc: VP16 counterscreen qHTS for inhibitors of ROR gamma transcriptional activity | Drosophila S2 Gal4-VP16 UAS-luciferase, luminescence, 20 h | Potency, µM (highest dose often 53.6 µM), hits mostly inhibitors | 310,000 compounds, 3.5% hits;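 further: Gal4-VP16 expression switched on by copper sulfate through the metallothionein promoter; nearly all actives have a fitted effect of over 50% in size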
ELG1 DNA repair: qHTS screen for small molecules that inhibit ELG1-dependent DNA repair in human embryonic kidney (HEK293T) cells expressing luciferase-tagged ELG1; HEK293T ELG1-luciferase reporter, luminescence, 16 h; DNA damage induced by 5-fluorouridine; Potency, µM (series often up to 46.1 µM), actives largely listed as inhibitors; AID 504467, 2011; 330,000 compounds, 2.3% hits; further: nearly all actives have a fitted effect of over 55% in size
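5-Fluorouridine DNA damage + compound/DMSO, 2,000 cells/well, 16 h, 37 °C/5% CO2. ONE-Glo, 30 min RT, luminescence. Readout = decrease in reporter signal.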
Hits are given with their value. Only some compounds are listed: those with a hit (about 7.6% of all), similar ones and a draw of the others. Unless noted, the call rests on the fitted dose curve; in most records, active means well fitted curve in the direction sought with a large enough effect; inconclusive means small, poorly fitted or top-dose-only effect, or another doubt; inactive means no such curve, though single readings can be large; an effect the other way counts as inactive or inconclusive.

Results for CCOc1ccc(OCC)c(NC(=O)CCCN2C(=S)NC(C)(C)CC2C)c1 (stereo not given) ?
Giardia kill: inactive; RORgamma inh: 6.31µM; p53 reactivator: inactive; BRCA1 expr up: inactive; Gal4-VP16 FLuc: 6.31µM; ELG1 DNA repair: inactive

Results for CCC(=O)Nc1nc(CC(=O)Nc2ccccc2OC)cs1 ?
Giardia kill: inactive; RORgamma inh: inactive; p53 reactivator: inactive; BRCA1 expr up: inactive; Gal4-VP16 FLuc: inactive; ELG1 DNA repair: inactive

How did COc1ccc(CCNC(=O)Cc2ccc(OCc3ccccc3)c(OC)c2[N+](=O)[O-])cc1OCc1ccccc1 do in these assays?
Giardia kill: inactive; RORgamma inh: inconclusive; p53 reactivator: inactive; BRCA1 expr up: inactive; Gal4-VP16 FLuc: 3.2µM; ELG1 DNA repair: inconclusive

Results for O=C(N/N=C/c1cccnc1)c1sc2ccccc2c1Cl ?
Giardia kill: inactive; RORgamma inh: 12.6µM; p53 reactivator: inconclusive; BRCA1 expr up: inactive; Gal4-VP16 FLuc: 25.1µM; ELG1 DNA repair: inactive

What do the screens show for `CCSC1(SCC)N=C(N)C2(C#N)C(c3ccc(OC)c(OC)c3OC)C12C#N` (stereo not given)?
Giardia kill: inactive; RORgamma inh: 11.2µM; p53 reactivator: inactive; BRCA1 expr up: inactive; Gal4-VP16 FLuc: 2.51µM; ELG1 DNA repair: 14.6µM

Results for CCn1c(CSc2nc3ccccc3s2)nnc1SCC(=O)c1ccc(O)c(O)c1 ?
Giardia kill: inactive; RORgamma inh: 14µM; p53 reactivator: inactive; BRCA1 expr up: inactive; Gal4-VP16 FLuc: inactive; ELG1 DNA repair: inconclusive

Results for O=C1NC(=S)S/C1=C\c1cc2ccccc2nc1N1CCCCC1 ?
Giardia kill: inactive; RORgamma inh: inactive; p53 reactivator: inactive; BRCA1 expr up: inactive; Gal4-VP16 FLuc: inactive; ELG1 DNA repair: 16.4µM

Results for Cc1ccccc1C(=O)Nc1cccc(NC(=S)NC(=O)c2cccs2)c1 ?
Giardia kill: inactive; RORgamma inh: inconclusive; p53 reactivator: inactive; BRCA1 expr up: inactive; Gal4-VP16 FLuc: inconclusive; ELG1 DNA repair: inconclusive

What do the screens show for `COc1ccc(C(=O)/C=C2\NCCc3cc(OC)c(OC)cc32)cc1OC`?
Giardia kill: inactive; RORgamma inh: inactive; p53 reactivator: inactive; BRCA1 expr up: inactive; Gal4-VP16 FLuc: inactive; ELG1 DNA repair: 15µM

How did Cc1ccc(-c2c(C(=O)c3ccc(Br)cc3)[nH]c(N)c2C(=O)NCc2ccc(Cl)cc2)cc1 do in these assays?
BRCA1 expr up: inactive

How did COc1ccccc1N1CCN(C(=O)c2ccc3c(=O)n(Cc4ccco4)c(=S)[nH]c3c2)CC1 do in these assays?
Giardia kill: inactive; RORgamma inh: 6.3µM; p53 reactivator: inactive; BRCA1 expr up: inactive; Gal4-VP16 FLuc: inconclusive; ELG1 DNA repair: inconclusive

What do the screens show for `CCOc1ccc(NC2=C(OC)C(=O)c3ccccc3C2=O)cc1`?
Giardia kill: inactive; RORgamma inh: inactive; p53 reactivator: inactive; BRCA1 expr up: inactive; Gal4-VP16 FLuc: inactive; ELG1 DNA repair: inactive

How did CSc1ccccc1C(=O)OCC(=O)N1CCCCCC1 do in these assays?
Giardia kill: inactive; p53 reactivator: inactive; BRCA1 expr up: inactive; ELG1 DNA repair: inconclusive

What do the screens show for `O=C(NCCC(=O)N1CCc2ccccc21)c1ccco1`?
Giardia kill: inactive; RORgamma inh: inactive; p53 reactivator: inconclusive; BRCA1 expr up: 8.91µM; Gal4-VP16 FLuc: inactive; ELG1 DNA repair: inconclusive

How did CCCCOC(=O)c1ccc(NC(=O)c2cc(Cl)c(Cl)cc2C(=O)O)cc1 do in these assays?
Giardia kill: inactive; RORgamma inh: inactive; p53 reactivator: inactive; BRCA1 expr up: inactive; Gal4-VP16 FLuc: inactive; ELG1 DNA repair: inactive

What do the screens show for `c1ccc(CNc2ncnc3c2ncn3C2CCCCO2)cc1` (stereo not given)?
Giardia kill: inactive; RORgamma inh: inconclusive; p53 reactivator: inconclusive; BRCA1 expr up: 13µM; Gal4-VP16 FLuc: inactive; ELG1 DNA repair: inconclusive

What do the screens show for `Cc1ccc(N=Nc2c(O)c3ccccc3[nH]c2=O)c(S(=O)(=O)N(C)C)c1`?
RORgamma inh: inactive; p53 reactivator: inactive; Gal4-VP16 FLuc: inactive; ELG1 DNA repair: inactive

How did O=C(Nc1cccc([N+](=O)[O-])c1)C(=O)N1CCCCC1 do in these assays?
Giardia kill: inactive; RORgamma inh: inactive; p53 reactivator: inactive; BRCA1 expr up: 4.5µM; Gal4-VP16 FLuc: inactive; ELG1 DNA repair: inconclusive

What do the screens show for `CCOC(=O)c1cc(C)sc1NC(=S)Nc1ccccc1`?
Giardia kill: inactive; RORgamma inh: inconclusive; p53 reactivator: inactive; BRCA1 expr up: inactive; Gal4-VP16 FLuc: 3.16µM; ELG1 DNA repair: inactive

What do the screens show for `CCN1CCN(C(=O)c2ccc(-c3nc4ccccc4s3)s2)CC1`?
Giardia kill: inactive; RORgamma inh: inactive; p53 reactivator: inactive; BRCA1 expr up: inconclusive; Gal4-VP16 FLuc: inactive; ELG1 DNA repair: inconclusive

How did CCc1ccc(CN(C)C(=O)c2ccc3c(=O)n4c(nc3c2)CCC4)cc1 do in these assays?
Giardia kill: inactive; RORgamma inh: inactive; p53 reactivator: inactive; BRCA1 expr up: inactive; Gal4-VP16 FLuc: inactive; ELG1 DNA repair: inactive

Results for Cc1cc(C(=O)NC2=NCCS2)cs1 ?
Giardia kill: inactive; RORgamma inh: 11µM; p53 reactivator: inconclusive; BRCA1 expr up: inconclusive; Gal4-VP16 FLuc: inconclusive; ELG1 DNA repair: inconclusive

Results for CC(C)(C)c1ccc(-c2n[nH]c(=S)n2CC2CCCO2)cc1 (stereo not given) ?
Giardia kill: inactive; RORgamma inh: 2.8µM; p53 reactivator: inactive; BRCA1 expr up: inactive; Gal4-VP16 FLuc: 10µM; ELG1 DNA repair: inconclusive

How did O=C(OCc1ccccc1)C1=NNC2C(=O)N(c3ccc(Br)cc3)C(=O)C12 (stereo not given) do in these assays?
Giardia kill: inactive; RORgamma inh: inactive; p53 reactivator: inactive; BRCA1 expr up: inactive; Gal4-VP16 FLuc: inactive; ELG1 DNA repair: inactive

What do the screens show for `CCN(CC)c1ccc(Nc2nc(-c3cccnc3)cs2)cc1`?
Giardia kill: inactive; RORgamma inh: inactive; p53 reactivator: inactive; BRCA1 expr up: 3.98µM; Gal4-VP16 FLuc: inactive; ELG1 DNA repair: inconclusive

What do the screens show for `O=[N+]([O-])c1ccc(F)c(N=Cc2ccc(Br)s2)c1`?
Giardia kill: inactive; RORgamma inh: inactive; p53 reactivator: inactive; BRCA1 expr up: inactive; Gal4-VP16 FLuc: inactive; ELG1 DNA repair: inactive

How did COc1ccccc1Nc1nc(-c2cccnc2)cs1 do in these assays?
Giardia kill: inactive; RORgamma inh: inconclusive; BRCA1 expr up: 10µM; Gal4-VP16 FLuc: inactive; ELG1 DNA repair: inconclusive

What do the screens show for `CNc1ccccc1C(C)(C)c1cc(-c2cccc(OC)c2)no1`?
Giardia kill: inactive; RORgamma inh: 1.41µM; p53 reactivator: inactive; BRCA1 expr up: inactive; Gal4-VP16 FLuc: inconclusive; ELG1 DNA repair: 1.46µM

Assay outcomes (PubChem)
